Source: PubChem BioAssay (EPA / NIEHS)
Records with an inconclusive call do not appear. Active and inactive are the calls of the source. How the source made its calls: active means hit-call score of the fitted dose curve at least 0.9, where 1 is the maximum; inconclusive means response in the unintended direction; inactive means score below 0.9.

The molecules below were run on alkyl and aryl transferase (GSTA2), GSTA2 (gene 2939) (assay: CLD_GSTA2_6hr: CellzDirect (CLD) Gene Expression Assay for alkyl and aryl transferase (GSTA2) at 6 hours (AID 2283666)).
Method: CLD_6hr is a cell-based, multiplexed-readout assay that uses hepatocyte, a human liver primary cell, with measurements taken at 6 hours after chemical dosing in a 96-well plate.CLD_GSTA2_6hr is one of 16 assay component(s) measured or calculated from the CLD_6hr assay. It is designed to make measurements of mRNA induction, a form of inducible reporter, as detected with chemiluminescence signals by Quantitative Nuclease Protection Assay (qNPA) technology.Data from the assay component CLD_GSTA2_6hr was analyzed at the endpoint, CLD_GSTA2_6hr, in the positive analysis fitting direction relative to DMSO as the negative control and baseline of activity. Using a type of inducible reporter, gain-of-signal activity can be used to understand changes in the reporter gene as they relate to the gene GSTA2. Furthermore, this assay endpoint can be referred to as a primary readout. To generalize the intended target to other relatable targets, this assay endpoint is annotated to the transferase intended target family, where subfamily is alkyl and aryl transferase.
Human hepatocyte cultures were treated daily for two consecutive days with fresh dosing solutions containing appropriate concentrations of the 320 ToxCast chemicals (chemical identities were blinded to CellzDirect and other ToxCast collaborators), vehicle control (0.2% DMSO), and positive control inducers as summarized in Table 1. Due to the large number of treatment groups and chemicals examined, the ToxCast chemicals were divided into two groups (spanning two independent cultures of hepatocytes from separate donor preparations (Hu778: ToxCast plates 1 and 2; Hu776: ToxCast plates 3 and 4). Each preparation of human hepatocyte cultures was treated with respective vehicle control, medium only control, set of six positive controls/reference chemicals for the five hepatic receptor pathways, and a subset of eight of the ToxCast chemicals (indoxacarb, pyrithiobac-sodium, norflurazon, cyhalofop-butyl, methomyl, thiram, acetochlor, and propiconazole). These replicate data, coupled with internal replicates designed within the blinded ToxCast chemical library, provided additional data to evaluate interindividual differences between hepatocyte preparations and their potential impact on chemical profiles.Cell morphology and integrity were evaluated using phase-contrast microscopy as an indicator of hepatocyte cell health (Tyson & Green, 1987). Cultures for each treatment group (i.e., media, vehicle [0.2% DMSO], positive control inducers [multiple concentrations], and the ToxCast chemicals [multiple concentrations]) were observed and cell morphology was assessed relative to vehicle control cultures at each harvest time point (0, 6, 24, or 48 h). […] Images were evaluated at the conclusion of the study to assess changes in cell integrity and account for the effects of chemical exposure on uncharacteristic changes in concentration-dependent gene expression profiles. The results from these determinations of apparent cytotoxicity were annotated (yes/no) alongside the corresponding qNPA data for reference.At the conclusion of each treatment period, hepatocyte cultures (96-well) were washed with 1 volume of HBSS, lysed by addition of 25 ul ArrayPlate lysis buffer (HTG, Tucson, AZ), and 70 ul/well of Denaturation Oil, denatured by incubation at 95C for 10 min, and frozen at approximately -70C until analysis by nuclease protection assay (qNPA) (Roberts et al., 2007). For qNPA analysis, cell lysates were thawed at 50C for approximately 30 min, qNPA probes were added, and samples were incubated at 95C for 10 min to begin the detection process by denaturing the target RNA, dissociating the duplexes and secondary structure hybridization. At the conclusion of the hybridization period, S1 nuclease reagent was added to each sample to digest all nonprotected nucleotides at 50C for 60-90 min. […]

Row | Compound | outcome
1 | N#CN | inactive
2 | CN1CSC(=S)N(C)C1 | inactive
3 | COC(=O)c1ccccc1CS(=O)(=O)NC(=O)Nc1nc(OC)cc(OC)n1 | inactive
4 | CNC(=O)Oc1cccc(N=CN(C)C)c1 | inactive
5 | CCOc1nc(NC)nc(NC(=O)NS(=O)(=O)c2ccccc2C(=O)OC)n1 | inactive
6 | OCCOc1ccccc1 | inactive
7 | CCOC1Oc2ccc(OS(C)(=O)=O)cc2C1(C)C (stereo not given) | inactive
8 | CCOCN(C(=O)CCl)c1c(C)cccc1CC | inactive
9 | CC(C)(C)C(O)C(Oc1ccc(Cl)cc1)n1cncn1 (stereo not given) | inactive
10 | CCS(=O)(=O)c1cccnc1S(=O)(=O)NC(=O)Nc1nc(OC)cc(OC)n1 | inactive
11 | CCC(C)(NC(=O)c1cc(Cl)c(C)c(Cl)c1)C(=O)CCl (stereo not given) | inactive
12 | C[C@H]1[C@H](c2ccc(Cl)cc2)SC(=O)N1C(=O)NC1CCCCC1 | inactive
13 | O=C(O)COc1ccc(Cl)cc1Cl | inactive
14 | N#Cc1c(Cl)c(Cl)c(Cl)c(C#N)c1Cl | inactive
15 | CCN(CC)C(=O)SCc1ccc(Cl)cc1 | inactive
16 | CNC(=O)CSP(=S)(OC)OC | inactive
17 | ClC1C(Cl)C(Cl)C(Cl)C(Cl)C1Cl (stereo not given) | inactive
18 | CCC(C)(C)C(=O)OC1=C(c2ccc(Cl)cc2Cl)C(=O)OC12CCCCC2 | inactive

Row | Compound | outcome
19 | O=C(NC(=O)c1c(F)cccc1F)Nc1ccc(OC(F)(F)C(F)OC(F)(F)F)c(Cl)c1 (stereo not given) | inactive
20 | [2H]C1([2H])[n+]2ccccc2-c2cccc[n+]2C1([2H])[2H] | inactive
21 | Oc1ccc(Cl)cc1Cc1ccccc1 | inactive
22 | O=[N+]([O-])c1c(Cl)c(Cl)c(Cl)c(Cl)c1Cl | inactive
23 | O=C(O)CCCOc1ccc(Cl)cc1Cl | inactive
24 | O=[N+]([O-])/N=C1\NCCN1Cc1ccc(Cl)nc1 | inactive
25 | CCc1ccc(C(=O)NN(C(=O)c2cc(C)cc(C)c2)C(C)(C)C)cc1 | inactive
26 | CC(C)OC(=O)Nc1cccc(Cl)c1 | inactive
27 | CC(C)(C)C(O)/C(=C\c1ccc(Cl)cc1Cl)n1cncn1 (stereo not given) | inactive
28 | CC1(C)C(C=C(Cl)Cl)C1C(=O)OC(C#N)c1ccc(F)c(Oc2ccccc2)c1 (stereo not given) | inactive
29 | CC1(c2ccc(Oc3ccccc3)cc2)OC(=O)N(Nc2ccccc2)C1=O (stereo not given) | inactive
30 | O=C(Nc1ccccc1)Nc1cnns1 | inactive
31 | C#CCN1C(=O)COc2cc(F)c(N3C(=O)C4=C(CCCC4)C3=O)cc21 | inactive
32 | COC(=O)c1ccccc1S(=O)(=O)NC(=O)N(C)c1nc(C)nc(OC)n1 | inactive
33 | Clc1ccccc1-c1nnc(-c2ccccc2Cl)nn1 | inactive
34 | CCCN(CCC)c1c([N+](=O)[O-])cc(C(F)(F)F)cc1[N+](=O)[O-] | inactive
35 | Oc1cc(Cl)ccc1Oc1ccc(Cl)cc1Cl | inactive
